Experimental data published in PubChem BioAssay (NCATS).
Results filed as inconclusive are left out. Calls of active or inactive are those of the source. Unless noted, calls come from the whole dose curve; as a rule, active = well fitted curve in the direction sought with a large enough effect; inconclusive = small, poorly fitted or top-dose-only effect, or another doubt; inactive = no such curve, though single readings can be large; an effect the other way counts as inactive or inconclusive.

Tests used:
[1] = qHTS profiling of the MIPE4 collection as inhibitors of Plasmodium falciparum (DD2) proliferation (Rep 2) (AID 743346; call rule not given here); details: P. falciparum Dd2 in erythrocytes, SYBR Green DNA, 72 h; at 28.5 µM unless noted
Outline: (§1)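 Parasite DNA was quantified by SYBR Green I fluorescence (ex 485, em 535 nm) after overnight lysis in saponin/Triton buffer at room temperature. Cultures at 0.3% parasitemia and 2.5% hematocrit were first exposed to compound for 72 h at 37 C; signals were normalised to artemisinin (0.29 uM) and vehicle wells.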

[2] = High-throughput drug toxicity screening in the BPDCN cell line Gen2.2 (AID 1224824; call rule not given here;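 note: cells exposed to compounds for 48 h before reading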); details: Gen2.2 BPDCN cells; at 45.8 µM (top of the series) unless noted
Outline: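 CellTiter-Glo luminescence after 48 h compound exposure of Gen2.2 cells; percent activity set with DMSO as 100% and bortezomib (9.2 uM final) as 0%. Cells seeded at 500 per well, RPMI + 10% FBS, 37 °C.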

[3] = High-throughput drug toxicity screening in the BPDCN cell line Cal-1 (AID 1224825; call rule not given here); details: Cal-1 BPDCN cell viability, qHTS; at 45.8 µM (top of the series) unless noted
Outline: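 CellTiter-Glo luminescence after 48 h compound exposure; percent activity scaled with DMSO as 100% and bortezomib (9.2 uM final) as 0%. Cal-1 cells seeded at 500/well in RPMI, 10% FBS, no phenol red.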

[4] = qHTS assay for measurement of the activity of small molecule inhibitors on Zika virus induced Caspase-3 activity in human iPSC derived neural progenitor cells (hNPCs) (AID 1224857); note: % of control where 0% means no effect; nearly all actives have a fitted effect of over 65% in size
Outline: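 Caspase-3/7 induction by a 6-hour ZIKV infection was quantified with a luminescent Caspase-Glo 3/7 reagent incubated 30 minutes at room temperature. Compounds were preincubated with hNPCs for 1 hour; inhibition was calculated against uninfected and infected control wells.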

[5] = qHTS assay for measurement of the activity of small molecule inhibitors on Zika virus induced Caspase-3 activity in human astrocytoma cells (AID 1224859);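 note: plate controls were ZIKV-infected untreated cells for no effect and uninfected cells for full effect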
Outline: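 In SNB-19 cells plated at 250 cells/well and grown 16-20 h, compounds were applied 1 h before ZIKV (2 FFU/cell). Six hours later caspase-3/7 luminescence was recorded.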

[6] = qHTS Screen of the MIPE 4.0 Collection Against Ewings Sarcoma (RDES) (AID 1259252); note: nearly all actives have a fitted effect of over 35% in size; note: potency is the fitted concentration of half-maximal effect
Outline: (§2)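 Dose series incubated 48 h with cells in RPMI plus 5% FBS, glutamine and penicillin/streptomycin; cell viability then quantified via CellTiter-Glo.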

[7] = qHTS Screen of the MIPE 4.0 Collection Against Ewings Sarcoma (TC71) (AID 1259253); note: nearly all actives have a fitted effect of over 40% in size; note: potency is the fitted concentration of half-maximal effect
Outline: as §2

[8] = qHTS Screen of the MIPE 4.0 Collection Against Ewings Sarcoma (EW8) (AID 1259255); note: nearly all actives have a fitted effect of over 35% in size; note: potency is the fitted concentration of half-maximal effect;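 for viability: 100% = DMSO-treated cells and 0% = medium-only wells without cells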
Outline: as §2

[9] = qHTS assay to identify small molecule inhibitors of chordoma cells - UCH-1 (AID 1259355); note: nearly all actives have a fitted effect of over 55% in size; note: potency is the fitted concentration of half-maximal effect
Outline: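 Screening used approved and investigational drugs in 15-point titration against 800 seeded cells per well. A fixed combination of auranofin with camptothecin, doxorubicin, rubitecan and topotecan followed compound addition, and growth was scored by CellTiter-Glo after 48hr.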

[10] = qHTS assay to identify small molecule inhibitors of chordoma cells - UCH-2 (AID 1259356); note: potency is the fitted concentration of half-maximal effect
[11] = Identifying Small Molecule Inhibitors of Pancreatic Cancer Stem Cells (SN12C, Adherent) (AID 1259358);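 note: potency is the fitted concentration of half-maximal effect; cell survival measured after 48 h of compound exposure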
Outline: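 Endpoint: ATP-based luminescence, 48 h drug exposure. Bortezomib at 9.2 uM final as full-kill control; DMSO vehicle as negative control; activity normalized between vehicle and cell-free wells.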

[12] = Identifying Small Molecule Inhibitors of Pancreatic Cancer Stem Cells (Panc1, Spheroid) (AID 1259359); details: Panc1 spheroid cancer stem cell viability;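 note: potency is the fitted concentration of half-maximal effect; compound exposure lasted 48 h before reading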
Outline: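 After a 4 h attachment period, compounds were pinned into wells and cultures held 48 h under standard incubator conditions. Viability was then measured as CellTiter-Glo luminescence following 10 min at room temperature.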

[13] = qHTS profiling for inhibitors of Plasmodium falciparum (3D7) proliferation (AID 743322; call rule not given here;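 note: infected erythrocytes exposed to compound for 72 h before lysis; 100% = DMSO vehicle wells and 0% = 0.29 µM artemisinin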); details: P. falciparum 3D7 proliferation; at 28.7 µM (top of the series)
Outline: as §1

[14] = qHTS profiling for inhibitors of Plasmodium falciparum (DD2) proliferation (AID 743323; call rule not given here); details: lower = more inhibition; at 28.7 µM (top of the series)
Outline: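 P. falciparum Dd2-infected erythrocytes (0.3% parasitemia, 2.5% hematocrit) exposed 72 h at 37 C, 5% CO2. Lysis with SYBR Green, overnight at room temperature, fluorescence 485/535 nm; normalized to 0.29 uM artemisinin and DMSO.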

[15] = qHTS profiling for inhibitors of Plasmodium falciparum (HB3) proliferation (AID 743324); details: Plasmodium falciparum HB3 blood-stage proliferation; at 28.7 µM (top of the series);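 note: 100% = DMSO vehicle wells and 0% = artemisinin-treated control wells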
Outline: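 SYBR Green fluorescence (485 ex/535 em) of lysed cultures, incubated overnight at room temperature in the dark, quantifies parasite DNA. Infected erythrocytes at 0.3% parasitemia and 2.5% hematocrit were exposed 72 h; values normalized to DMSO and 0.29 uM artemisinin controls.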

[16] = qHTS profiling of the MIPE4 collection as inhibitors of Plasmodium falciparum (3D7) proliferation (AID 743344; call rule not given here;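 note: scaled between DMSO vehicle wells and 0.29 µM artemisinin as full inhibition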); details: P. falciparum 3D7 in erythrocytes, SYBR Green DNA fluorescence, 72 h; at 28.5 µM unless noted
Outline: as §1

[17] = qHTS profiling of the MIPE4 collection as inhibitors of Plasmodium falciparum (DD2) proliferation (AID 743345; call rule not given here); details: P. falciparum Dd2 in erythrocytes, SYBR Green DNA, 72 h; at 28.5 µM unless noted
Outline: as §1

[18] = qHTS Screen of the MIPE 4.0 Collection Against Ewings Sarcoma (TC32) (AID 1259256);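 note: 100% = DMSO-treated cells and 0% = medium-only wells without cells; nearly all actives have a fitted effect of over 45% in size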
Outline: as §2

[19] = qHTS profiling of the MIPE4 collection as inhibitors of Plasmodium falciparum (HB3) proliferation (AID 743347; call rule not given here;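 note: plate controls were DMSO vehicle wells for no effect and artemisinin wells for full effect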); details: P. falciparum HB3 in erythrocytes, SYBR Green DNA, 72 h; at 28.5 µM unless noted
Outline: as §1

Compound	parasite growth, % of control (lower = inhibition) [1] [%]	cell viability, % of control (lower = more cytotoxic) [2] [%]	viability (% of control) [3] [%]	Potency [4]	Potency [5]	Potency [6]	Potency [7]	Potency [8]	Potency [9]	Potency [10]	Potency [11]	Potency [12]	remaining parasite growth % (stronger effect = lower value) [13] [%]	activity, percent of control [14] [%]	remaining proliferation (% of control), lower = more inhibition [15] [%]	parasite growth, % of DMSO control [16] [%]	parasite growth remaining, % of DMSO control (lower = more inhibition) [17] [%]	Potency [18]	growth, % of control [19] [%]
COc1cc([C@@H]2c3cc4c(cc3[C@H](O)[C@H]3COC(=O)[C@H]23)OCO4)cc(OC)c1OC	10.2	7.94	8.85	inactive	inactive	inactive	inactive	inactive	0.0079 µM (active)	inactive	0.0187 µM (active)	0.0021 µM (active)	–	–	–	–	–	–	–
CCCCS(=N)(=O)CCC(N)C(=O)O (configuration not stated)	193	17.3	34.2	inactive	inactive	14.8 µM (active)	inactive	inactive	–	–	–	–	88.1	31.7	88	102	94.1	inactive	–
C[C@@H](NCCCc1cccc(C(F)(F)F)c1)c1cccc2ccccc12	10.9	264	110	inactive	inactive	inactive	1.48 µM (active)	inactive	–	25.9 µM (active)	–	–	–	–	–	16.2	18.5	–	4.3
CC1CC2C3CCC4=CC(=O)C=C[C@]4(C)[C@@]3(F)[C@@H](O)C[C@]2(C)[C@@]1(O)C(=O)CO (some centres not stated)	85.8	115	56.6	inactive	inactive	inactive	inactive	inactive	–	–	–	–	–	–	–	85.2	–	inactive	102
NC(=O)c1ccc2[nH]ccc2c1	122	140	90.6	inactive	inactive	inactive	inactive	inactive	–	–	–	–	–	–	–	98	90.8	inactive	57.5
NC(N)=NC(N)=NCCc1ccccc1	47	88	75.1	inactive	inactive	11.8 µM (active)	18.7 µM (active)	16.6 µM (active)	inactive	inactive	–	–	–	–	–	21.2	–	–	–
